# According to the OligoGym collection:
# Molecular target: PPM1E
# Test: pooled miR-30 sensor sort-seq; sequence = guide strand
# Conditions: shRNA
# Note: reference of the scale not given here.
row,Sequence,sensor-assay potency score (higher = more potent)
1,TTACATTTAAGAATTGAGCCAT,0.639
2,TATATTTGTAGAGCTGCTGCAG,0.13
3,TTGCTTTCTTTGGTGCACCAGG,-0.843
4,TACAGCTTTGTTCATGTCCCTC,-0.388
5,TTGCTTGCTTCTATTTGTGTGA,-0.309
6,TTTTAGATTGAAAACACTGTAC,0.00481
7,TAAAACTTTGGATTAAACCTGA,-0.0256
8,TAGATTGAAAACACTGTACTTT,0.776
9,TATTTGTGTGAGATCTAGGTAG,0.201
10,TTTGGATTAAACCTGAATCTGT,-0.682
11,TTTCTCACAAGCATAACCTGGG,0.732
12,TAGTTCAACAGCTTGGCCCTTT,0.206

# Molecular target: PPM1F
# Test: as above
# Conditions: shRNA
row,Sequence,sensor-assay potency score (higher = more potent)
1,TTCTGGTCTGTGTGGCTCCATC,-1.7
2,TAAATTATATGACACAACAGGT,-0.732
3,AAGGTCTGTCTGTAGCAGCTGT,-0.309
4,ATATCTGTAAATATGAACCCAC,-0.596
5,AACATCTGGTCGGTGCGCCGGA,-0.815
6,TTAAATTATATGACACAACAGG,-0.831
7,TATGACACAACAGGTCATCTTG,-0.621
8,TACCTCGCAGCATCCACGCCTC,-0.377
9,TCAAACACAGCAAAGTAGGCGC,-0.108
10,TCTGTCTGTAGCAGCTGTGAAA,-1.23
11,TTTCCTGAGAAACATCTGGTCG,-0.801
12,TTATATGACACAACAGGTCATC,-0.681

# Molecular target: PPM1J
# Test: as above
# Conditions: shRNA
row,Sequence,sensor-assay potency score (higher = more potent)
1,TAGCACATCATCTGGGCAGTGC,-0.403
2,TAGATCACAACCAGTGCACAGC,-0.65
3,TACTCCTGTAACACTCCTCCGA,-0.279
4,TAGCAGGTAGATCACAACCAGT,-1.29
5,TTGATGACCTCGGCGTAGCCTG,-0.901
6,TTGGATATAGCGGACATCCCTT,-0.328
7,TTCACTGCCTAGCAGCTCTGGT,-0.516
8,TCTTTTTGTAGGCCCAGCCGGT,-1.16
9,AAGTATCTCTACCAGGTCCTTT,-0.98
10,TCGATCTTTTTGTAGGCCCAGC,-1.4
11,ACAGTCAGTAGTGACATCCCAC,-0.629
12,TTCCGGACAATGATGGCCCTGC,0.189

# Molecular target: PPP1R13B
# Test: as above
# Conditions: shRNA
row,Sequence,sensor-assay potency score (higher = more potent)
1,TTCACTGATTCGCTTGTCCATC,-0.504
2,TTACATTTCTCTGAGTTCGTTG,-0.0932
3,TTCTACAACATCTCGACAGGTT,0.568
4,TTGCTGTAGTCGACTTGTCCTC,-0.682
